Test results taken from PubChem BioAssay AID504848 (National Center for Advancing Translational Sciences (NCATS), 2011).
About 1,400 (61%) of roughly 2,300 compounds were called active. Roughly 29% stayed inconclusive and do not appear here. The set was probably picked from earlier hits. The list shows a part of the results. A number with no mark means an inactive call. Calls follow the shape of the dose curve; as a rule, active = well fitted inhibition curve with a large enough effect; inconclusive = small, poorly fitted or top-dose-only effect, or effect the other way; inactive = no such curve, though single readings can be large or run the other way.

Test: Confirmation screen for delayed death inhibitors of the malarial parasite plastid, 96 hour incubation; also: nearly all actives have a fitted effect of over 60% in size
Conditions: P. falciparum luciferase growth in erythrocytes; series mostly up to 28.7 µM; activity change, negative = inhibition: at the top concentration
Method in brief: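 Two-generation (96 h, 37 C) exposure of P. falciparum carrying an integrated firefly luciferase reporter in erythrocytes, 0.1% parasitemia and 2% hematocrit final, Albumax-supplemented RPMI. Luminescence decrease measures growth inhibition.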
% is scaled to controls: 0 for no effect and ±100 for the full control effect; potency is read from the fitted curve at half-maximal effect.

Row | Compound | activity change, negative = inhibition | Potency
1 | O=C(c1cc(COc2cccc(C(F)(F)F)c2)on1)N1CCC(Oc2cccnc2)CC1 |  | 14.1 µM (active)
2 | COC(=O)c1ccc(CNCC(=O)Nc2ccc(C(=O)OC)cc2)cc1 | -15.1% | 
3 | CCOC(=O)C(=Cc1ccccc1OC)C(=O)OCC |  | 12.6 µM (active)
4 | Cc1ccc(-c2cc(NC(=O)CCl)n(-c3ccccc3)n2)cc1 |  | 3.98 µM (active)
5 | COc1ccc(Cl)cc1C(=O)Nc1ccncc1 |  | 12.6 µM (active)
6 | O=[N+]([O-])c1cccc(/C=C/c2nc[nH]c2[N+](=O)[O-])c1 |  | 3.98 µM (active)
7 | N#Cc1cc(S(=O)(=O)c2ccccc2)c(N)[nH]c1=O | -5.71% | 
8 | COc1ccc(C)cc1N(CC(=O)Nc1ccc(S(=O)(=O)N2CCCC2)cc1)S(C)(=O)=O |  | 8.91 µM (active)
9 | COc1ccc(C2CC(=O)C3=C(C2)Nc2ccccc2NC3c2coc3ccccc3c2=O)cc1OC (configuration not stated) |  | 1.12 µM (active)
10 | CCC(=O)c1ccc(OCC(O)CNC(C)c2ccccc2)cc1 (configuration not stated) |  | 11.2 µM (active)
11 | CCN1CCN(c2ncnc3c2c(-c2ccccc2)cn3-c2ccc(F)cc2)CC1 |  | 10 µM (active)
12 | COCCn1c(C)cc(C(=O)CSc2cc(C)c3ccc(OC)cc3n2)c1C |  | 17.8 µM (active)
13 | O=C(/C=C/c1cccs1)Nc1sc2c(c1C(=O)O)CCCC2 | 1.27% | 
14 | COc1ccccc1N1CCN(CCC(=O)Nc2ccc(F)cc2)CC1 |  | 12.6 µM (active)
15 | O=C(CN1C(=O)/C(=C/c2ccc(F)cc2)SC1=S)N1CCN(CCc2ccccn2)CC1 |  | 15.8 µM (active)
16 | CN(C)c1ccc(NC(=S)NC23CC4CC(CC(C4)C2)C3)cc1 |  | 1.58 µM (active)
17 | O=C(Nc1ccccc1O)c1ccc([N+](=O)[O-])cc1 |  | 12.6 µM (active)
18 | COc1ccc2c(c1)c(C(=O)N/N=C/c1ccc(OC)c(OC)c1)c(C)n2C |  | 8.91 µM (active)
19 | COc1ccc(-n2c(C)cc(C(=O)COC(=O)Cc3n[nH]c(=O)c4ccccc34)c2C)cc1 |  | 3.55 µM (active)
20 | CCCC(=O)NC(c1ccccc1)c1c(O)ccc2ccccc12 (configuration not stated) |  | 4.47 µM (active)
21 | Cc1ccc(C(=O)C[n+]2ccccc2C)cc1[N+](=O)[O-] |  | 11.2 µM (active)
22 | OC(CN1C2=NCCN2c2ccccc21)c1ccc2c(c1)OCO2 (configuration not stated) |  | 2.51 µM (active)
23 | CCOc1cc(/C=C/C(=O)Nc2ccc(C(=O)NCCN(CC)CC)cc2)ccc1OCC(C)C |  | 2 µM (active)
24 | CC(C)(C)n1nnnc1C(c1ccc2ncccc2c1)N1CCSCC1 (configuration not stated) |  | 11.2 µM (active)
25 | CCCNC(=O)c1nnsc1S(=O)(=O)c1ccc(Cl)cc1 | -8.29% | 
26 | Fc1ccc(CNc2ccc(N3CCN(Cc4ccccc4)CC3)cc2)cc1 |  | 12.6 µM (active)
27 | CC(C)[C@H](NC(=O)N1CCn2c1nc1ccccc12)C(=O)N[C@H](C(=O)O)c1ccccc1 | -11.3% | 
